We go through 93 compounds from paper PMC4336329 (PLoS ONE, 2015).

Out of some 310,000 compounds screened, about 14,000 (4.5%) showed an effect of 50% or more. Effects have a minus sign here. Many of the other results were omitted from the sample, so strong results are more common in it than they were.
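Also: peak tail current of the secondary pulse compared with the same well before compound.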

This experiment deals with human ether-à-go-go-related gene (hERG) potassium channel (human, UniProt Q12809). In words: primary screen, population patch clamp on CHO cells stably expressing hERG; higher = less effect of the substance.
Chain of human ether-à-go-go-related gene (hERG) potassium channel (Q12809 whole entry, looked up): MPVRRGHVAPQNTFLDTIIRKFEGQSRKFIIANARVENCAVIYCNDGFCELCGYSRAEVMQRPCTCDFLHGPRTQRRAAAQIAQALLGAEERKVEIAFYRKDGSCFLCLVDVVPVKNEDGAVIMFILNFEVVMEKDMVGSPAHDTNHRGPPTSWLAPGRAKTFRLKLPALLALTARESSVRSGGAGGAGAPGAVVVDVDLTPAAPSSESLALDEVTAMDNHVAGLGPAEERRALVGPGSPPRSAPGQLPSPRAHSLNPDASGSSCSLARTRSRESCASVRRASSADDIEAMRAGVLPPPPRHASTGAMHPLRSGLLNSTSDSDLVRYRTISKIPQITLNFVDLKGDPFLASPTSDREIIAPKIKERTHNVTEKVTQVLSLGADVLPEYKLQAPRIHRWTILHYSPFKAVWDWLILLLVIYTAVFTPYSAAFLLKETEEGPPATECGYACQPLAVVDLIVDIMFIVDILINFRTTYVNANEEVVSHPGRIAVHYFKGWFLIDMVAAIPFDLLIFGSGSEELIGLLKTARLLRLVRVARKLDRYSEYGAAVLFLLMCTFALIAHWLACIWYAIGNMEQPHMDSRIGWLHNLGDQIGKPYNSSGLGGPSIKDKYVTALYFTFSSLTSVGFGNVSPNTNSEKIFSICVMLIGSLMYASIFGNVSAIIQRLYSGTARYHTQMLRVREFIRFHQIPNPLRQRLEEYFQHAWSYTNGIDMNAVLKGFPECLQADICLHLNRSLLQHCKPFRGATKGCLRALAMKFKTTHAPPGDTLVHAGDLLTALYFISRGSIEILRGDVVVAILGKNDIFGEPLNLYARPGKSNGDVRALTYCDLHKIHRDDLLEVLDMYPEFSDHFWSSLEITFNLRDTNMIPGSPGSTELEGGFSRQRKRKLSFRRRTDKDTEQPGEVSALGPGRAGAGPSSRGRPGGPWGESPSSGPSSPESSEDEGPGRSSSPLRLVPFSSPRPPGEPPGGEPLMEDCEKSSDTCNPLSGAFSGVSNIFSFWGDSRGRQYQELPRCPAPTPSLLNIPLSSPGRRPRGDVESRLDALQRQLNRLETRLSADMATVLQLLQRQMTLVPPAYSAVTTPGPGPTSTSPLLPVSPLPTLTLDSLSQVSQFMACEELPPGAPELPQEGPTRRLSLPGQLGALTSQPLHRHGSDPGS
`Nc1nnc(/C=C/c2ccccc2Cl)s1`: the “hERG current change (%, negative = inhibition) at 10uM” value came to 12.1%.
`CC(C(=O)Nc1cccc([N+](=O)[O-])c1)n1nnc2ccccc21` (stereo not drawn): the “hERG current change (%, negative = inhibition) at 10uM” value worked out at -33.5%.
The result for `COc1cc(NC(=O)CN2CCN(C(=O)C3CCCO3)CC2)c(OC)cc1Cl` (stereo not drawn) reads -12.5%.
Next, `COc1ccc(NC(=O)CN2CCN(CC(=O)Nc3ccc(OC)cc3)CC2)cc1`: -76.6%; `COC(=O)c1cc2cc(OC)ccc2n1C`: 0.821%.
On to `Cc1ccc(OCc2cc(C(=O)N3CCCCCCC3)no2)cc1C`, for which the “hERG current change (%, negative = inhibition) at 10uM” value amounted to 3.22%.
Next, `COc1cc(CN2CCCC(CO)(Cc3ccccc3F)C2)ccc1O` (stereo not drawn): -22.5%; `COc1cc(C(=O)N2CCN(C3CCCCC3)CC2)cc(OC)c1OC.O=C(O)C(=O)O`: 2.07%.
Next, `COc1cccc(CC2(CO)CCN(S(=O)(=O)c3ccc(OC)cc3OC)CC2)c1`: -10.7%; `CC(C)C(NC(=O)C1CCC(C(C)(C)C)CC1)C(=O)NCCc1ccc(S(N)(=O)=O)cc1` (stereo not drawn): 14.1%.
For `Cc1ccc(S(=O)(=O)N2CCOCC2)cc1NC(=O)C1=NN(c2ccccc2)C(=O)CC1`, the “hERG current change (%, negative = inhibition) at 10uM” value was -18%.
As to `COc1ccc(C(=O)C(Sc2nnc(C)c(=O)[nH]2)c2ccc(OC)cc2)cc1` (stereo not drawn), the “hERG current change (%, negative = inhibition) at 10uM” value is given as -12.3%.
Next, `CC(C)CC(=O)NC(=S)N1CCN(c2ccc([N+](=O)[O-])cc2Cl)CC1`: -30.9%; `COC(=O)c1cc(-c2ccc(Br)cc2)on1`: 8.48%; `O=C(CSc1ccc2nnc(-c3ccccn3)n2n1)N1CCOCC1`: -24.5%.
The result for `Cc1ccc(OC(=O)CCC(=O)Nc2ccc(C(N)=O)cc2)cc1` reads 18.2%; that for `CCCc1nc2oc3c(NCc4ccccn4)ncnc3c2c2c1COC(C)(C)C2`, -17.8%; that for `COc1ccc(-c2c(C(C)=O)c(C)nc3sc4c(=O)[nH]nnc4c23)cc1`, 8.95%.
Next, `COc1ccc(-n2ncc3c2CC(C)(C)CC3NC(=O)c2ocnc2C)cc1` (stereo not drawn): -53.5%; `CC#CP(=O)(OCC)C(O)(c1ccccc1)C(F)(F)F` (stereo not drawn): -3.29%; `COc1ccc(COC(=O)c2cc([N+](=O)[O-])ccc2N2CCOCC2)cc1F`: -62.5%.
With `CCc1ccc2[nH]c(=O)c(CN(Cc3ccccc3OC)Cc3nnnn3Cc3ccco3)cc2c1`, the “hERG current change (%, negative = inhibition) at 10uM” value stood at -14.3%.
The result for `COc1cccc(OC)c1OCCCNC1CCCC1.O=C(O)C(=O)O` reads -7.84%.
For the compound `Cc1cccc(N2CC(C(=O)Nc3nnc(SCCN4CCOCC4)s3)CC2=O)c1` (stereo not drawn), the “hERG current change (%, negative = inhibition) at 10uM” value was found to be 0.559%.
Consider `O=C(CC1NCCc2ccccc21)Nc1ccc(Oc2ccccc2)cc1` (stereo not drawn), for which the “hERG current change (%, negative = inhibition) at 10uM” value was -15%.
The result for `CCc1ccc(NC(=O)CSc2nc3ccccc3c(=O)n2CCCC(=O)N2CCCC2)cc1` reads -27.9%; that for `CCC1CCCCN1CCCNC(=O)Cn1ncc2c(C)n(Cc3ccccc3Cl)c(C)c2c1=O` (stereo not drawn), -14.6%.
As to `CCOC(=O)N1CCN(c2nc(-c3ccc(Cl)cc3)cs2)CC1`, the “hERG current change (%, negative = inhibition) at 10uM” value was -8.2%.
Next, `CC(C(=O)Nc1cccc(S(=O)(=O)N2CCOCC2)c1)N1CCN(c2ccc(F)cc2)CC1` (stereo not drawn): -40.3%; `CC(C)C[C@@H](C(=O)NC1CC1)N1C(=O)N2CCc3c([nH]c4ccccc34)[C@@]2(C)C1=O`: -15%; `Cc1ccc(C(=O)NCCCNC(=O)c2ccccn2)cc1`: 5.5%.
For the compound `O=C(O)c1cn(-c2ccccc2)nc1-c1ccc(F)cc1`, the “hERG current change (%, negative = inhibition) at 10uM” value was 23.6%.
For the compound `O=C(Nc1ccccc1C(=O)O)c1cc(S(=O)(=O)N2CCCCC2)cs1`, the “hERG current change (%, negative = inhibition) at 10uM” value was 10.1%.
The result for `CC(=O)NS(=O)(=O)c1ccc(NC(=O)COc2ccc(C(=O)c3ccccc3)cc2)cc1` reads 15.8%; that for `CCOc1cc(/C=N\NC(=O)CC(=O)NCCc2ccccc2)ccc1O`, 1.94%.
Regarding `CCn1cc(C(=O)NCc2cccnc2)c(=O)c2cc(F)c(N3CCN(C(=O)c4ccco4)CC3)cc21`, the “hERG current change (%, negative = inhibition) at 10uM” value came out at -37.6%.
For `COc1ccc(CN2CCN(c3cccc(C)c3C)CC2)cc1OC`, the “hERG current change (%, negative = inhibition) at 10uM” value was -72%.
The result for `Cc1sc2ncnc(NCC(C)(C)N3CCOCC3)c2c1C` reads -71.7%; that for `COc1ccc(CN2CCC(C(=O)NCCc3ccc(OC)c(OC)c3)CC2)c(OC)c1`, -29.9%.
Next, `COC(=O)c1c(-c2ccccc2)noc1-c1ccccc1`: 2.19%; `C/C(=N\NC(=O)c1csc(C)c1C)c1ccc(Cl)s1`: -0.674%.
The result for `CCNCCNc1ccc(Cl)cc1[N+](=O)[O-].Cl` reads -20.3%.
As to `CC1(C)CN(c2cccc(Br)c2)C1=O`, the “hERG current change (%, negative = inhibition) at 10uM” value is 7.96%.
In the case of `CN(CCNC(=O)C1CCN(S(=O)(=O)c2cnc[nH]2)CC1)Cc1ccccc1`, the “hERG current change (%, negative = inhibition) at 10uM” value is reported as 12.6%.
The result for `O=C(COc1ccc(Cl)cc1)N(Cc1ccc(F)cc1)C1CCS(=O)(=O)C1` (stereo not drawn) reads -63.3%; that for `CCCc1cc(=O)oc2cc(OCc3cc(OC)c(OC)c(OC)c3)c(Cl)cc12`, 17.4%.
For `Cn1nnnc1SCC(=O)NCc1ccc2c(c1)OCO2`, the “hERG current change (%, negative = inhibition) at 10uM” value is reported as 31.4%.
For `Cc1cc(C)c(NC(=O)C2CCCN2CCO)c(C)c1` (stereo not drawn), the “hERG current change (%, negative = inhibition) at 10uM” value is given as -14.5%.
The result for `Cn1cc(CN2CCC(Oc3ccc(C(=O)N4CCCCC4)cc3)CC2)cn1` reads 8.81%; that for `Cc1oc(S(=O)(=O)N2CCCCC2)cc1NC(=O)Nc1ccc(F)cc1`, 3.43%.
Take `O=C(CN1CCCCC1)Nc1ccc(NC(=O)c2ccc(Cl)cc2)cc1Cl`: the “hERG current change (%, negative = inhibition) at 10uM” value is 13.7%.
Turning to `COc1ccc2c(CC(=O)OCC(=O)Nc3ccccc3[N+](=O)[O-])coc2c1`, the “hERG current change (%, negative = inhibition) at 10uM” value was 19.4%.
On to `COc1ccc(NC(=O)c2c3c(nc4ccccc24)CCC3)cc1`, for which the “hERG current change (%, negative = inhibition) at 10uM” value is 10.1%.
Regarding `COc1ccc(F)cc1C(=O)C1CCCN(Cc2cccn2-c2ccccn2)C1` (stereo not drawn), the “hERG current change (%, negative = inhibition) at 10uM” value is recorded as -83.5%.
For the compound `CCC(=O)Nc1ccc(C(=O)Nc2cccnc2)cc1`, the “hERG current change (%, negative = inhibition) at 10uM” value turned out to be -0.52%.
As to `CC(=O)N1CCN(C(=O)c2cccc(S(=O)(=O)N3CCN(c4ccccc4)CC3)c2)CC1`, the “hERG current change (%, negative = inhibition) at 10uM” value stood at -16.5%.
Next, `Clc1ccc2c(c1)C(N1CCNCC1)Cc1ccccc1S2.O=C(O)/C=C\C(=O)O` (stereo not drawn): -54.3%.
Consider `O=S(=O)(Nc1ccc2nc(-c3ccco3)[nH]c2c1)c1ccccc1`, for which the “hERG current change (%, negative = inhibition) at 10uM” value was -58.4%.
The result for `Cc1ccc(S(=O)(=O)N(Cc2ccc(Cl)cc2)c2ccccc2C(=O)NCc2cccnc2)cc1` reads -52%.
In the case of `Cc1ccccc1NC(=O)C(C)N1C(=O)c2ccccc2C1=O` (stereo not drawn), the “hERG current change (%, negative = inhibition) at 10uM” value is 14.7%.
Turning to `O=C(CCc1nc2ccccc2c(=O)[nH]1)N1CCN(C/C=C/c2ccccc2)CC1`, the “hERG current change (%, negative = inhibition) at 10uM” value is -42.4%.
The result for `CN(C)C(CNS(=O)(=O)c1ccc(Cl)cc1)c1cccnc1` (stereo not drawn) reads 18.2%; that for `CCOC(=O)c1c(NC(C)=O)sc2c(OCC(O)CNC(C)(C)C)c(Br)ccc12` (stereo not drawn), -11.8%.
Take `COc1cc(/C=C/c2noc(-c3ccccc3O)n2)cc(OC)c1OC`: the “hERG current change (%, negative = inhibition) at 10uM” value is 9.26%.
Next, `CCn1c(CNC(=O)COc2ccc(C(C)C)cc2)nnc1SCC(=O)Nc1ccccc1`: -54.2%.
Next, `Cc1c(C(=O)NC(C)c2ccncc2)oc2ccccc12` (stereo not drawn): -29.7%.
The result for `COc1cc(C(=O)Nc2ccc(S(=O)(=O)Nc3nccc(C)n3)cc2)cc(OC)c1OC` reads 12.9%.
As to `O=C(NC1CCCCC1)Oc1ccccc1`, the “hERG current change (%, negative = inhibition) at 10uM” value is 17.2%.
`COCC(C)NCc1cccc2ccccc12.O=C(O)C(=O)O` (stereo not drawn): the “hERG current change (%, negative = inhibition) at 10uM” value amounted to -0.173%.
The result for `N#CC(C#N)=Cc1cc2ccccc2nc1N1CCCCC1` reads 2.22%.
For the compound `COc1ccc2c(c1)c1ccccc1n2C`, the “hERG current change (%, negative = inhibition) at 10uM” value is listed as 11%.
With `CN1CCN(c2ccc(NC(=O)c3ccc(-c4ccccc4F)o3)cc2)CC1`, the “hERG current change (%, negative = inhibition) at 10uM” value was -70%.
Take `CCOC(=O)c1[nH]c2ccc(Br)cc2c1NC(=O)CCN1CCC(C(=O)OCC)CC1`: the “hERG current change (%, negative = inhibition) at 10uM” value is on record as -73.9%.
For `Cn1c(=O)c2c(ncn2CC(=O)Nc2ccc3c(c2)OCO3)n(C)c1=O`, the “hERG current change (%, negative = inhibition) at 10uM” value is listed as 3.43%.
As to `CC1(C)O[C@@H]1COc1c2ccoc2cc2oc(=O)ccc12`, the “hERG current change (%, negative = inhibition) at 10uM” value is -19.4%.
Regarding `COc1ccccc1Nc1nc(N)nc(CN2CCN(Cc3ccccc3)CC2)n1`, the “hERG current change (%, negative = inhibition) at 10uM” value is recorded as -73.2%.
The result for `COc1ccc(C(C(=O)NC2CCCCC2)N2CCC3(CC2)OCCO3)cc1` (stereo not drawn) reads -8.32%; that for `COc1ccc(C(=O)NC2CC(C)(C)Cc3c2cnn3-c2ccccc2C)o1` (stereo not drawn), -30.5%; that for `O=C(NCCN1CCN(c2ccccc2)CC1)Nc1ccc(Cl)cc1`, -45.5%.
Turning to `O=C(CSc1ccc2nnc(-c3ccccn3)n2n1)N1CCN(c2ccccc2)CC1`, the “hERG current change (%, negative = inhibition) at 10uM” value is given as -86.7%.
Consider `CC(C)CN(C(=O)c1ccc(N2CCCC2=O)cc1)c1c(N)n(Cc2ccccc2)c(=O)[nH]c1=O`, for which the “hERG current change (%, negative = inhibition) at 10uM” value was 19.6%.
The result for `N#Cc1ccc(N2CCNCC2)c(F)c1` reads -69%.
Next, `Cc1ccc(C)n1CCN1CCN(C(=O)CSc2nc3ccccc3nc2N2CCOCC2)CC1`: -54.5%; `COc1ccc(C(=O)N/C(=C\c2cn(S(=O)(=O)N(C)C)c3ccccc23)C(=O)NCCCn2ccnc2)cc1`: 1.07%.
Regarding `CC(OC(=O)c1ccccc1C(=O)N(C)c1ccccc1)C(=O)Nc1ccccc1[N+](=O)[O-]` (stereo not drawn), the “hERG current change (%, negative = inhibition) at 10uM” value is listed as -45.5%.
For the compound `COC(=O)c1cccc(NC(=O)CSc2nnc(COc3ccccc3)n2C)c1`, the “hERG current change (%, negative = inhibition) at 10uM” value is recorded as -7.84%.
Turning to `Cc1ccc(S(=O)(=O)N(C)Cc2cc3ccccc3[nH]c2=O)cc1`, the “hERG current change (%, negative = inhibition) at 10uM” value was -15.7%.
As for `O=[N+]([O-])c1ccc(N(c2ccccc2)c2ccccc2)cc1`, the “hERG current change (%, negative = inhibition) at 10uM” value is reported as 4.46%.
Turning to `CCN(CC)CCNC(=O)CCc1c(C)nc2c(c(C)nn2-c2ccc(C)c(C)c2)c1C`, the “hERG current change (%, negative = inhibition) at 10uM” value is -62.3%.
As to `COC(=O)C1=C(c2ccccc2OCc2ccccc2)C[C@@H]2CC[C@H]1N2C(=O)NCc1ccc(C(F)(F)F)cc1`, the “hERG current change (%, negative = inhibition) at 10uM” value is given as -4.61%.
Next, `COc1ccc(-c2csc(NC(=O)c3cc(=O)c4ccccc4o3)n2)cc1OC`: 4.58%; `CC(C)CN1CCC(=O)N([C@H](COc2ccccc2)c2ccccc2)CC1`: -75.3%; `CCN(CC)C(=O)c1ccc2c(c1)C1C(Cl)C(Sc3ccccc3[N+](=O)[O-])CC1C(C(=O)O)N2` (stereo not drawn): -59.3%.
